Rows were chosen to be rich in hits. Some 2.4% of all compounds tested hit in one or more screens of this group.
D2 PAM-1: Beta-Arrestin HTS for Positive Allosteric Modulators of the Human D2 Dopamine Receptor: Potentiators. 360,000 compounds, 0.23% hits. AID 624464, 2012. D(2) dopamine receptor (Homo sapiens), P14416. DiscoveRx D2 beta-arrestin cells, luminescence, 90 min; 100% = 57 uM dopamine signal. potentiation, % (no concentration beside the values); in the data active means potentiation above about 50%; inconclusive means mostly about 30% to 49%
Target sequence (P14416 whole entry, looked up): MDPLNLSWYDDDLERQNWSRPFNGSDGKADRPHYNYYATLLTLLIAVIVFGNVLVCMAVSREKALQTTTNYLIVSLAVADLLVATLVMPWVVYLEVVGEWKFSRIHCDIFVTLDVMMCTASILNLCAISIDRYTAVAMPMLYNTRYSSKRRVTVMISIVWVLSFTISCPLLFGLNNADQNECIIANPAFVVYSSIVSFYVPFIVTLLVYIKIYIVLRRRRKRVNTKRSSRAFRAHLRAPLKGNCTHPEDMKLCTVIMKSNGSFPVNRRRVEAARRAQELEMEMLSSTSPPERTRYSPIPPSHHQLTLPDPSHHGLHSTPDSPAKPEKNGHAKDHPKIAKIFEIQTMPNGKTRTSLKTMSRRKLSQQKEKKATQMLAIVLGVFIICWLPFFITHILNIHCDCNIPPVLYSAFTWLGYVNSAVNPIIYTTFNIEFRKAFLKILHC
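PathHunter beta-arrestin assay in DiscoveRx D2 cells. Compounds were added with an EC20 of dopamine (50 nM final) for 90 min at 37 deg C. Luminescence was read 1 h after detection reagent, with 57 uM dopamine as the EC100 control.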
D2 ag-1: HTS Assay for Allosteric Agonists of the Human D2 Dopamine Receptor: Primary Screen for Agonists; D(2) dopamine receptor (Homo sapiens), P14416; 340,000 compounds, 0.53% hits; activation, % at 2 µM; HEK293 T-REx D2 cells, calcium flux agonist mode;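 active means activation over 3 SD above normal in the single-dose calcium agonist read, cut at about 30% in these data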; further: 0% is about no effect
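Tetracycline-induced HEK293 T-REx cells with force-coupled D2 receptor, plated overnight at 30 C, loaded with no-wash calcium dye. After a 10 s baseline, compound was pin-added and calcium flux read kinetically for 180 s; calcium rises flagged agonists.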
D2 PAM-2: HTS Assay for Positive Allosteric Modulators of the Human D2 Dopamine Receptor: Primary Screen for Potentiators; 340,000 compounds, 0.34% hits; potentiation, % at 10 µM; D(2) dopamine receptor (Homo sapiens), P14416; HEK293 T-REx D2, calcium flux, EC20 dopamine potentiation;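 active means potentiation over 3 SD above the plate norm, cut at about 30% in these data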; further: 0% is about no effect
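Potentiation of an EC20 dopamine calcium response measured kinetically over 180 s, after a preceding 180 s compound-only read flagging agonists. Cells: inducible Hek293 Trex D2 line, 4000/well, cultured overnight at 30 C before dye loading.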
D2 antagonist: HTS Assay for Allosteric Antagonists of the Human D2 Dopamine Receptor: Primary Screen for Antagonists. D(2) dopamine receptor (Homo sapiens), P14416. HEK293 TREx D2 cells, calcium flux, dopamine EC80. inhibition, % at 10 µM. 340,000 compounds, 2% hits. AID 485344, 2010; in the data active means inhibition above about 30%; inactive means below that, where a call was filed; further: 0% is about no effect
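HEK293 T-REx D2 cells, tet-induced, calcium dye no-wash. Cpd pintool add, 180 s kinetic, then EC80 DA, 180 s kinetic. Ca flux read.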
D2 ag-2: Beta-Arrestin HTS for Positive Allosteric Modulators of the Human D2 Dopamine Receptor: Agonists. 360,000 compounds, 0.084% hits. activation, % (test concentration not listed). AID 624465, 2012. DiscoveRx PathHunter D2 beta-arrestin, luminescence, 90 min; 100% = 57 uM dopamine signal. D(2) dopamine receptor (Homo sapiens), P14416; in the data active means activation above about 40%; inconclusive means between about 15% and that limit
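DiscoveRx PathHunter D2 beta-arrestin cells (2,100/well) attached overnight, then compound-stimulated 90 min at 37 C in HBSS/10 mM HEPES/0.1% Tween-20 buffer; beta-galactosidase complementation read by luminescence after 1 h at ambient temperature. Dopamine 57 uM final (EC100) as control.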
* hit, by the source's call; ? = inconclusive; . = no result given.

SMILES | D2 PAM-1 | D2 ag-1 | D2 PAM-2 | D2 antagonist | D2 ag-2
CCOc1ccc(-c2nc(Cn3c(=O)cc(-c4ccccc4)c4c(C)nn(C)c43)c(C)o2)cc1OC | . | 0.2 | . | . | .
Cn1nc(C(F)(F)F)c(-c2ccccc2)c1NC(=O)c1ccco1 | -16.9 | 0.0 | 1.2 | -8.4 | -4.0
COCC(C)n1c(COc2ccccc2F)nnc1SCC(=O)c1c(N)n(C)c(=O)n(C)c1=O (stereo not given) | -6.6 | 0.8 | 14.9 | -6.7 | -3.9
CC1(C(=O)Nc2ccc3nc[nH]c3c2)CCN1C(=O)C1(c2ccccc2)CCCC1 (stereo not given) | -9.4 | . | . | . | -4.1
O=C(CCC(=O)N1CCOc2ccc(Cl)cc21)NCCCN1CCN(c2ccccc2F)CC1 | -11.4 | 36.1* | -15.2 | 85.8* | 0.7
O=C(CCn1c(=O)sc2ccccc21)NCc1ccccc1 | -10.9 | 0.0 | -18.6 | 20.5 | -3.8
COc1ccc(N=Nc2nc3cc(Br)c(Br)cc3n2C)c(OC)c1 | -11.1 | 32.5* | -2.1 | -0.3 | -0.8
Nc1cc(=O)[nH]c(SCC(=O)Nc2cc(Cl)cc(Cl)c2)n1 | -37.4 | -0.6 | -16.7 | 30.1* | -1.6
COc1ccc(CCNC(=O)C2c3ccccc3C(=O)N2Cc2ccccc2)cc1OC (stereo not given) | . | 0.0 | -12.6 | . | .
O=C1CC(=O)Nc2cc(S(=O)(=O)Nc3ccc(Cl)c(C(F)(F)F)c3)ccc2N1 | 6.4 | 0.1 | 3.3 | 9.7 | 5.0
C=CCNCCOCCSc1ccc(Cl)cc1 | -27.9 | -0.4 | -19.9 | 31.8* | 6.2
CN(Cc1ccccc1)C(=O)CN1CCN(C(c2ccccc2)c2ccccc2)CC1 | -34.9 | -2.0 | -28.0 | 50.6* | -8.2
Cc1ccc(C)c(OCCCNCc2ccccc2)c1 | -63.6 | 2.1 | -12.5 | 3.9 | -3.3
O=S(=O)(Nc1nc2ccccc2nc1Cl)c1cccc(C(F)(F)F)c1 | 5.5 | -0.7 | -2.8 | 29.9 | -3.3
CCn1nc(-c2ccccc2)c(-c2ccccc2)c(C(=O)Nc2ccccc2C(N)=O)c1=O | . | -0.8 | 2.0 | . | .
CCSc1nnc(NC(=O)c2csc3c2CCC(C)C3)s1 (stereo not given) | 0.5 | . | . | . | -0.5
CN(C)S(=O)(=O)c1cccc(NC(=S)N2CCc3ccccc32)c1 | 8.9 | 0.5 | 10.4 | -9.2 | -0.4
COc1ccc(C(=O)N2c3nc(-c4ccco4)nn3C3(CCCCC3)[C@@H]3CCCC[C@@H]32)cc1OC | . | 2.4 | -11.1 | . | .
Cc1nc(-n2nc(C)c(Cc3ccc(Cl)cc3)c2C)sc1C(=O)N1CCC(C)CC1 | . | -1.7 | -13.8 | . | .
COc1ccc(CN2CCN(c3ccccc3OC)CC2)cc1OC | -2.6 | 0.7 | -33.2 | 66.0* | -4.5
COc1cc(=O)[nH]c(SC(C)C(=O)Nc2ccc3ccccc3c2)n1 (stereo not given) | 0.1 | . | 37.1* | . | -0.7
S=c1[nH]nc(COc2ccccc2)n1/N=C/c1ccccc1Br | -11.0 | -1.2 | -2.5 | 38.1* | -1.0
CSc1cccc(NC(=O)/C=C/c2ccc(Cl)cc2)c1 | -9.4 | 0.6 | -21.1 | 69.8* | -1.5
COc1ccc(CN2C3CCCC2CC(NC(=O)Nc2cccc(C)c2)C3)cc1 (stereo not given) | -48.4 | -0.1 | -9.6 | 9.0 | -1.0
COC(=O)C1CN(C(=O)C(C)Oc2cccc(C)c2C)c2ccccc2O1 (stereo not given) | -17.2 | -0.7 | 3.0 | 0.9 | 8.7
SMILES | D2 PAM-1 | D2 ag-1 | D2 PAM-2 | D2 antagonist | D2 ag-2
O=[N+]([O-])c1ccc(N2CCN(CCO)CC2)cc1NCc1ccco1 | -39.9 | -0.5 | -21.7 | 34.1* | -4.2
CN(CC(=O)Nc1ccccc1Cl)C(=O)COC(=O)c1ccc([N+](=O)[O-])cc1Cl | 52.9* | -0.7 | -7.2 | -3.4 | ?
C/C(=N\O)c1c(O)cc(-c2ccccc2)n(-c2ccccc2)c1=O | -1.0 | 30.9* | -24.1 | -5.8 | -7.9
Cn1nc(C(=O)Nc2ccc(Br)cc2)cc1C(=O)Nc1ccc(Br)cc1 | -11.6 | -0.2 | 4.1 | 38.3* | -5.2
Cc1ccc(C)c(OCc2cc(C(=O)N(C)Cc3nccn3C)no2)c1 | -8.3 | 35.0* | -2.8 | 3.1 | -2.1
COc1ccc(C)cc1S(=O)(=O)N(C)CC(=O)NCc1ccncc1 | -2.0 | 0.2 | 7.7 | 32.8* | -0.5
CN1C(=O)/C(=C\c2ccc(OC(=O)c3ccco3)cc2)SC1=S | -7.5 | 1.3 | 10.1 | 48.1* | -4.5
COc1cc(NS(=O)(=O)c2cc3[nH]c(=O)[nH]c3cc2C)cc(OC)c1OC | . | . | 13.1 | . | .
CCSc1ncc(Cl)c(C(=O)Nc2sc(C(C)=O)c(C)c2C(=O)OC)n1 | . | 1.4 | 9.5 | . | .
CCc1ccccc1N(CC)C(=O)c1cc2c(s1)-c1ccccc1OC2 | . | 0.5 | -4.9 | . | .
O=C(c1ccccc1O)N1N=C(C(F)(F)F)CC1(O)c1ccc([N+](=O)[O-])cc1 (stereo not given) | -12.6 | 0.9 | -7.0 | -5.9 | -7.2
Nc1cc(C(F)(F)F)ccc1-n1cccc1 | 0.7 | 0.1 | -9.3 | 39.2* | -0.1
CCOCCCNS(=O)(=O)c1ccc2c(c1)OCCO2 | -2.7 | 0.5 | -1.0 | -0.8 | -0.5
COc1cccc(CNCc2cccc(Br)c2)c1OC | -14.7 | 1.0 | -10.2 | 35.7* | 6.8
Fc1ccc(CN2CCC(Cc3ccccc3)CC2)cc1F | -6.1 | 0.5 | -15.5 | -17.9 | -0.1
CC1CCCCC1NC(=O)C1CCN(c2c3c(nc4ncnn24)CCC3)CC1 (stereo not given) | -0.1 | -2.2 | -2.0 | 34.1* | -3.6
O=S(=O)(c1ccc2nc(-c3ccco3)c(-c3ccco3)nc2c1)N1CCOCC1 | 56.0* | -1.7 | 16.5 | -1.5 | 3.6
CCCc1cc(C(=O)Cc2ccccn2)c(O)cc1O | 0.1 | -1.1 | 8.8 | 36.6* | -6.7
COc1cc(/C=N/NC(=O)CCC(=O)Nc2ccc(Br)cc2)ccc1O | -9.9 | -0.1 | -11.2 | 31.9* | 0.7
CCCOc1ccc(C(=O)NCC(c2cccs2)N(C)C)cc1OC (stereo not given) | -35.2 | -1.2 | -19.0 | -6.3 | -2.6
O=C(Nc1ccc2nc3n(c(=O)c2c1)CCCCC3)c1ccccc1[N+](=O)[O-] | -8.2 | -2.8 | -5.3 | 30.2* | -1.1
